Assay outcomes: PubChem, several laboratories
NR3A LBD binder = NR3A (human) ligand-binding domain modulation. NR3A LBD differential scanning fluorimetry, Tm shift; 0% = protein alone, 100% = glycine-bound protein. Tm shift relative to glycine control, % at 25 µM. 2.5% of 340,000 active. AID 1259313;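 active = melting temperature shift of at least 10% of the positive control shift, at one fixed dose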
Myeloid diff 2 = myeloid differentiation induction. ER-HoxA9 myeloid progenitors, lysozyme-GFP differentiation, flow cytometry. calls only at 10 µM. 1% of 360,000 active;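 active = normalized GFP-positive differentiation at or above the plate's own cutoff, the solvent-only control mean plus 3 SD; inconclusive = no clear call, values can overlap the other calls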;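 note: cells exposed to compound for four days before flow analysis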
MPTP inh = blocks calcium-induced mitochondrial swelling; inhibition, % at 10 µM; 1.4% of 360,000 active; isolated mouse mitochondria, Ca2+ swelling absorbance, 30 min;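 active = inhibition of 50% or more, scaled per plate between neutral and stimulator controls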;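 note: 0% = DMSO wells given calcium and 100% = 1 mM EGTA wells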
FAS-TE inh = blocks the thioesterase domain of human fatty acid synthase; recombinant FAS-TE, OMFH fluorogenic substrate, fluorescence endpoint; 0.67% of 360,000 active; AID 602261; inhibition, % at 15 µM; P49327;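 active = compounds whose normalised, plate-corrected inhibition of enzyme fluorescence in the single-dose primary screen is 50% or more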;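 note: 0% = DMSO with enzyme and 100% = substrate without enzyme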
rCAG RNA binder = molecules binding r(CAG) RNA repeats | r(CAG) RNA repeat, TO-PRO-1 dye displacement fluorescence | inhibition, % at 3 µM | 1.3% of 370,000 active | AID 651821;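 active = inhibition above the plate cutoff, the mean of all test compounds on that plate plus 3 SD, cut at about 35% in these data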;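 note: 0% = DMSO alone and 100% = 100 µM mitoxantrone as full dye displacement; higher means more dye released from RNA so lower well fluorescence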
MPTP counter = mitochondrial membrane potential, counter-screen. isolated mitochondria, Rhodamine 123 fluorescence. AID 624504. shares compounds with MPTP inh. inhibition, % at 10 µM. 78% of 5,000 active; in the data active = inhibition above about 22%;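 note: 0% = DMSO vehicle and 100% = positive control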
MPTP swell DR = dose response confirmation of mitochondrial permeability transition pore inhibitors; shares compounds with MPTP inh; isolated mitochondria swelling, absorbance; IC50, µM; 58% of 780 active; AID 651561; in the data active = IC50 below about 20 µM
MPTP cs DR = MPTP inhibitor counter-screen activity, dose response; shares compounds with MPTP inh; isolated mitochondria counterscreen, fluorescence read-out; IC50, µM; 49% of 780 active; AID 651564; in the data active = IC50 below about 80 µM
Numbers without * were called inactive; i = inactive; ? = inconclusive; . = no result shown; + = active, no number. Hits are enriched below; roughly 5.7% of the tested compounds scored in any of these assays.

SMILES	NR3A LBD binder	Myeloid diff 2	MPTP inh	FAS-TE inh	rCAG RNA binder	MPTP counter	others
COCCCN1C(=O)[C@H](CC(=O)NCCc2ccccc2OC)[C@]2(C(=O)OC)CCCCC=C12	.	.	.	.	2	.
Cc1nn(CC(=O)NCCCN2CCC(Cc3ccccc3)CC2)c(=O)c2cc(-c3ccccc3)nn12	0	i	74*	3	2	-6	MPTP swell DR=i;MPTP cs DR=>80
CCc1nc(SCc2ccc(OCC(C)C)cc2)n[nH]1	0	i	86*	-1	0	67*
COc1ccc2c(/C=N/Nc3ccc(C(=O)O)cc3)c[nH]c2c1	2	i	-1	-3	31	.
COc1ccc(Nc2nc(S(=O)(=O)c3ccc(C)cc3)c(Cl)s2)cc1	7	i	59*	36	9	76*
Cc1csc2ncnc(NCCc3ccccn3)c12	-1	i	87*	3	5	70*
O=C(CSc1nnc(SCc2cccc3ccccc23)s1)Nc1ccccc1-c1ccccc1	.	.	.	.	6	.
O=C(CCN1C(=O)/C(=C/c2ccc(Cl)cc2)SC1=S)NCCCn1ccnc1	5	i	60*	-6	2	72*
COc1cccc(CNC(=O)[C@H]2CCCN2C(=O)[C@H]2CCCN2C(=O)c2ccccc2C(F)(F)F)c1	.	.	.	.	-1	.
O=C(Nc1cccc(Cl)c1)Nc1ccnc(-c2cccnc2)n1	10	i	77*	2	10	87*
COc1cccc(C2CC=C(C(=O)O)CN2S(=O)(=O)c2ccc(C)cc2)c1 (centres undefined)	.	.	.	.	10	.
O=C(Nc1ccccc1)Nc1nc(-c2ccc(F)cc2)cs1	6	i	92*	-8	32	86*
COc1ccc(NS(=O)(=O)c2ccc(C(=O)N3CCCCCC3)cc2)cc1	-9	i	54*	0	1	57*
N#CCCN(C(=O)COC(=O)CCc1nc2ccccc2c(=O)[nH]1)c1ccc(F)cc1	-2	i	0	-8	4	.
C=CCN1[C@@H](CC(C)C)COc2cc(F)ccc2S1(=O)=O	.	.	.	.	2	.
CC(CNC(=O)COc1ccccc1)OC(=O)Nc1ccc(Cl)c(Cl)c1 (centres undefined)	-7	i	89*	17	2	88*
O=C(Nc1ccccc1)Nc1cccc2ccccc12	4	i	71*	0	4	75*
Cc1[nH]c2ccccc2c1/C=N/Nc1ccccc1[N+](=O)[O-]	4	i	8	20	32	.
CN(C)c1ccc(/C=C/c2ccc3ccccc3[n+]2C)cc1	-3	.	109*	-24	19	68*
O=S1(=O)CCN(C2CCCC2)CC1	.	?	0	-7	1	.
COc1ccc(NC(=O)Nc2ccc(F)cc2F)c(C)c1	-1	i	3	-5	-2	.
Cc1cc(NS(=O)(=O)c2ccc(NC(=O)CSc3nnc(-c4ccncc4)n3-c3ccccc3)cc2)nc(C)n1	.	.	.	.	10	.
COc1ccc(CCNCC(O)Cn2c3ccccc3c3ccccc32)cc1OC (centres undefined)	-2	i	4	-8	5	.
Cc1cccc(NC(=O)C(C)OC(=O)c2ccccc2NS(=O)(=O)c2cc(C)c(C)c([N+](=O)[O-])c2)c1 (centres undefined)	-13	i	93*	28	10	65*
CC(C)CCNC(=O)CN(C(=O)Cn1nnc(-c2ccccc2F)n1)c1cccc2c1CCCC2	1	i	14	33	5	.
SMILES	NR3A LBD binder	Myeloid diff 2	MPTP inh	FAS-TE inh	rCAG RNA binder	MPTP counter	others
Clc1ccc2ncc(-c3nnnn3-c3ccccc3)c(-c3ccccc3)c2c1	-3	i	-1	23	-4	.
COC(=O)c1nnn(-c2nc(N3CCOCC3)nc(N3CCOCC3)n2)c1C	0	.	1	-2	-1	.
Nc1nonc1-n1nnc(C(=O)N/N=C/c2ccccc2F)c1-c1cccs1	-7	i	-2	3	2	.
CCCc1nc2ccc(C(=O)OC)cn2c1Cc1ccccc1OC	.	.	.	.	7	.
CC1CCCN(c2ccc3nncn3n2)C1 (centres undefined)	1	i	0	-2	9	.
COc1cc(COC(=O)Oc2ccc(CNC(C)=O)cc2OC)c([N+](=O)[O-])cc1OC	1	i	-2	24	-3	.
Cc1[nH]c2ccccc2c1C(=O)CSc1ccc(Cl)cc1	5	i	1	1	3	.
Cc1ccc(NC(=O)NCc2ccncc2)cc1Cl	-2	i	63*	0	4	79*
CCc1ccc(NC(=O)Nc2ccc3c(c2)N(C)C(=O)CS3)cc1	4	i	56*	24	18	70*
Cn1c(N)c(C(=O)COC(=O)CNC(=O)c2ccccc2)c(=O)n(C)c1=O	0	i	-1	-5	-2	.
O=C(NCCCN1CCCC1=O)C1CCC(CNS(=O)(=O)c2ccc(Cl)cc2)CC1 (centres undefined)	-3	?	2	-2	-4	.
CCOC(=O)c1nnc(-c2cccs2)nc1Oc1ccc(Cl)cc1	1	i	+	9	-1	-5	MPTP swell DR=>100;MPTP cs DR=>80
COc1ccc(NC(=S)Nc2nc(CC(=O)Nc3ccccc3OC)cs2)cc1	8	i	75*	16	23	79*
O=S(=O)(Nc1ncccn1)c1ccc(NC(=S)Nc2ccc(Cl)cc2)cc1	4	i	98*	-3	1	96*
COc1ccccc1NC(=O)c1sc2nc(-c3ccco3)ccc2c1N	1	i	2	9	.	.
CC1(C)SC(=S)N(NC(=O)Nc2ccccc2)C1N(O)C(=O)Nc1cccc2ccccc12 (centres undefined)	21*	i	72*	-87	7	69*
COc1ccc(NC(=O)c2cccs2)cc1	-18	i	-12	-7	1	.
CC(=O)N1N=C(c2cccc(Cl)c2)OC1c1cccc([N+](=O)[O-])c1 (centres undefined)	5	i	-4	39	-3	.
COc1ccc(/C(C)=N/Nc2ncc(Cl)cc2Cl)c(O)c1	-10	i	73*	18	2	73*
COc1cc(C(=O)NN=Cc2ccc(N(C)C)cc2)cc(OC)c1OC	.	i	1	-8	5	.
Cc1cccc(OCCCSc2nc3ccccc3[nH]2)c1	-10	i	51*	6	2	64*
CCC1(CCC(C)C)SC(N)=NC1=O (centres undefined)	0	i	-1	-8	1	.
CC(C)c1ccc(NC(=O)Nc2nc(CN)cs2)cc1	.	i	2	-16	18	.
OCCNC(=S)Nc1cc(Cl)cc(Cl)c1	3	i	39	-2	0	.
COC(=O)[C@]12C[C@H](CC(=O)NCc3ccc(C)o3)C(=O)N(Cc3ccc(Cl)cc3Cl)C1=C[C@H](C(C)C)O[C@@H]2C1CC1	.	.	.	.	2	.
Cc1[nH]c2ccccc2c1C(=O)CN1CCN(C/C=C/c2ccccc2)CC1	1	i	65*	1	6	-9	MPTP swell DR=17*;MPTP cs DR=52*
